HTR5A inv ag = counter-screen for OPRM1-OPRD1 inverse agonists: human HTR5A inverse agonism. P47898. HTR5A cell line, luminescence. inhibition, % at 9.3 µM. 0.083% of 340,000 active; in the data active means inhibition mostly above about 23%, no sharp cut-off; inactive means mostly below about 18%;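 further: 0% = cells with DMSO and 100% = no-cell wells with DMSO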
HTR5A ag = activates human HTR5A in OPRM1-OPRD1 agonist counter-screen | HTR5A agonist assay, luminescence, cell-based | 0.61% of 340,000 active | AID 504692 | P47898 | activation, % at 9.3 µM; in the data active means activation mostly above about 9.5%, no sharp cut-off; inactive means mostly below about 7.6%;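 further: 0% = cells with vehicle only and 100% = reference agonist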
MOR-DOR ag-1 = agonists of human mu-delta opioid receptor heterodimerization; 0.3% of 340,000 active; activation, % at 9.3 µM; cells, OPRM1-OPRD1 heterodimerization, luminescence;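 further: 0% = vehicle-treated cells and 100% = reference agonist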
Target sequence (P35372 whole entry, looked up): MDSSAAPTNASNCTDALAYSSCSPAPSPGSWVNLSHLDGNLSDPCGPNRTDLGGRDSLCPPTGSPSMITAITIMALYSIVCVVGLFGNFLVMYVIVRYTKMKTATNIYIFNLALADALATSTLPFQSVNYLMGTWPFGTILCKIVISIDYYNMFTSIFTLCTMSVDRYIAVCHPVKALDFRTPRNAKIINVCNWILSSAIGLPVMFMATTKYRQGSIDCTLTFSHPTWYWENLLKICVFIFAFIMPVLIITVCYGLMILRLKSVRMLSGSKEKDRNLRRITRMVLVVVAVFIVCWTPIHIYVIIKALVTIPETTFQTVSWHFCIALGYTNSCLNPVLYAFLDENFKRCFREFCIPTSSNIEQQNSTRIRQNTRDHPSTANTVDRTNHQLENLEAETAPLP
Target sequence (P41143 whole entry, looked up): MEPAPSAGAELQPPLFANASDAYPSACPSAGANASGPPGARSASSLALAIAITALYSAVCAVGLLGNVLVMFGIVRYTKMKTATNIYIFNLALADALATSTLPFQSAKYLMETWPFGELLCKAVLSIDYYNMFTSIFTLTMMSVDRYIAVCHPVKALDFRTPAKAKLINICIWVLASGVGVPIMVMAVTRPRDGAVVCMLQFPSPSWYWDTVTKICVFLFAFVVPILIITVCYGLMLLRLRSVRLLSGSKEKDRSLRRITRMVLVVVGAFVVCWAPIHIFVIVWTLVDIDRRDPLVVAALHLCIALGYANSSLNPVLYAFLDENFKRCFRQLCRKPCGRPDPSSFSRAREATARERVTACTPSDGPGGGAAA
MOR-DOR inv ag = inverse agonists of human mu-delta opioid receptor heterodimerization; P35372+P41143; cell-based MOR-DOR heterodimer luminescence, inverse agonism; inhibition, % at 9.3 µM; 0.21% of 340,000 active; AID 504357; in the data active means inhibition above about 22%, passing the limit was not always enough;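 further: 0% = cells with DMSO and 100% = wells without cells with DMSO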
MOR-DOR ag-2 = promotes OPRM1-OPRD1 heterodimerization in HTR5A counter-screen | 13% of 800 active | shares compounds with HTR5A ag | U2OS counter-screen cells, complementation luminescence, 3 h | AID 504913 | activation, % at 9.3 µM
HTR5A ag confirm = confirmation of human HTR5A agonists | shares compounds with HTR5A ag | HTR5A agonist cell assay, luminescence | activation, % at 9.3 µM | 17% of 800 active | AID 504915; in the data active means activation above about 17%;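 further: 0% = cells with vehicle only and 100% = full reference agonist response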
The depositor's hits bear a star; nt = no result given. Only some compounds are listed: those with a hit (about 1.1% of all), similar ones and a draw of the others. Unless noted, no stated cut-off is given here; in the data, active means activation above about 18%; inactive means the rest.

SMILES | HTR5A inv ag | HTR5A ag | MOR-DOR ag-1 | MOR-DOR inv ag | MOR-DOR ag-2 | HTR5A ag confirm
O=C(Nc1nc(-c2ccco2)c(-c2ccco2)s1)C1CCC1 | 13.8 | 5.9 | 0.2 | -1.4 | nt | nt
O=C(N/N=C/c1ccco1)c1cccc(NC(=O)c2cccc(Cl)c2)c1 | -63.0 | 23.5* | -3.0 | 15.8 | 25.5* | 13.1
NC(N)=NC(=O)c1nc(Cl)c(N)nc1N | -35.8 | -4.5 | -1.2 | 6.8 | nt | nt
CC(C)N1CCc2c(sc(NC(=O)c3ccc4ccccc4c3)c2C(N)=O)C1 | -27.1 | 18.3* | 3.4 | -17.4 | 4.1 | 18.4*
COC(=O)c1cccc(NC(=O)c2ccco2)c1 | -16.9 | 6.1 | -0.4 | 2.1 | nt | nt
CCOc1ccc(NC(=S)N2CCCN(Cc3cccc(Cl)c3)C2)cc1 | -9.6 | 3.0 | 1.2 | -6.2 | nt | nt
COc1cccc(NC(=S)N2CCCN(Cc3ccc(F)cc3)C2)c1 | -13.8 | 33.3* | 0.0 | -0.2 | 3.6 | 25.8*
O=C(Nc1ccc(C(=O)N2CCCC2)cc1)c1ccccc1[N+](=O)[O-] | 25.8 | 18.5* | 0.4 | -1.9 | -0.3 | 5.4
CN(/N=C/c1cc(Cl)ccc1O)C1=NS(=O)(=O)c2ccccc21 | -9.6 | 2.5 | -0.7 | 3.1 | nt | nt
CCCSc1ccc([C@H]2N[C@@](C)(C(=O)OC)[C@H]3C(=O)N(CC)C(=O)[C@@H]23)cc1 | -8.2 | 9.2 | 0.1 | -0.8 | nt | nt
CCCN(C(=O)c1cc(S(=O)(=O)N2CCN(CC)CC2)ccc1Cl)C1CCS(=O)(=O)C1 (configuration not stated) | 22.8 | 1.1 | 0.4 | -1.6 | nt | nt
CCc1cc2ccccc2nc1SCC(=O)Nc1cc(C)on1 | -13.8 | 25.8* | 3.5 | -15.3 | 2.5 | 4.1
Cc1ccc2ccccc2c1CSc1nc(N)nc2c1ncn2CC(C)C | -58.4 | 15.2* | -4.0 | 17.5 | 3.8 | 1.8
C=CCc1cccc2cc(C(=O)N3CCOCC3)c(=O)oc12 | -30.6 | 8.1 | -2.3 | 11.2 | nt | nt
CN(c1ccccc1)S(=O)(=O)c1cccc(C(=O)NCCc2c[nH]c3ccccc23)c1 | -72.9 | 26.7* | -1.6 | 8.3 | 57.0* | 0.6
O=C(CCC(=O)c1ccccc1)NCCc1c[nH]c2ccccc12 | -292.6 | 93.5* | -1.4 | 7.7 | 2.1 | 89.1*
O=C1CC2(CCN(C(=O)c3cccc([N+](=O)[O-])c3)CC2)Oc2ccccc21 | -2.1 | 1.5 | -1.6 | 10.8 | nt | nt
Cc1onc(-c2ccccc2Cl)c1C(=O)NCCN1Cc2ccccc2C1=O | -76.6 | 29.2* | 1.9 | -12.0 | 0.3 | -2.5
COc1ccc(C(=O)N2CCN(CCc3ccccc3)CC2)cc1[N+](=O)[O-] | -46.2 | 19.2* | -2.4 | 12.3 | 0.8 | 1.6
CN(C=O)c1ccc(CSc2ccccc2)cc1 | -4.0 | 1.1 | -2.5 | 13.2 | nt | nt
CCN(CC(=O)NCc1cccs1)C(=O)c1ccc(-c2ccccc2F)o1 | 11.5 | -3.1 | -2.2 | 8.6 | nt | nt
O=C(NCc1ccccn1)c1cccc(S(=O)(=O)N2CCCCC2)c1 | -1.5 | 0.6 | -0.9 | 3.4 | nt | nt
COc1ccccc1C(CNC(=O)c1cccc(S(=O)(=O)Nc2ccc(F)cc2)c1)N1CCCC1 (configuration not stated) | -189.4 | 64.9* | -2.1 | 7.8 | -2.6 | 0.4
Cc1ccc(O)c(C(=O)c2cnc3c(c2)c(C)nn3C)c1 | -20.1 | 7.1 | -1.2 | 7.6 | nt | nt
O=C(CCS(=O)(=O)c1ccccc1)NCCS(=O)(=O)c1ccccc1 | 4.9 | -1.7 | -2.5 | 14.5 | nt | nt
SMILES | HTR5A inv ag | HTR5A ag | MOR-DOR ag-1 | MOR-DOR inv ag | MOR-DOR ag-2 | HTR5A ag confirm
Cc1ccc(C)c(C(=O)c2ccccc2NC(=O)c2ccccn2)c1 | -7.7 | 2.1 | 3.1 | -14.6 | nt | nt
O=C(CN1CCN(Cc2ccc(F)cc2Cl)C1=O)NCCc1ccccc1 | -45.6 | 15.6* | -0.8 | 4.8 | 8.7 | 2.9
COc1ccc(-n2cc(-c3ccccc3)c3c(NN4CCOCC4)ncnc32)cc1 | -2.5 | -0.5 | 0.2 | -1.2 | nt | nt
C=C1CC[C@@H]2[C@](C)(CO)[C@H](O)CC[C@@]2(C)[C@@H]1C/C=C1/C(=O)OCC1O (some centres not stated) | -0.7 | 0.2 | 0.3 | -1.5 | nt | nt
Cc1ccccc1C(=O)NNC(=O)c1cccc([N+](=O)[O-])c1 | 14.7 | 16.6* | 2.4 | -12.4 | 1.5 | 2.4
CCN(CC)CCCNC(=S)N1CCN(c2nc3ccccc3n2CC)CC1 | -29.9 | 19.2* | -0.5 | 2.6 | 1.6 | 45.6*
O=C1c2[nH]c(=O)[nH]c(=O)c2CN1Cc1ccccc1 | -1.3 | 0.3 | -2.2 | 11.7 | nt | nt
CCOc1ccc2oc(C(=O)Nc3ccc4c(c3)OCO4)c(C)c2c1 | -1.4 | 0.6 | 1.1 | -6.4 | nt | nt
O=C(COc1ccc(-c2ccccc2)cc1)N/N=C/c1cc(O)ccc1Br | -20.9 | 21.6* | 4.2 | -26.2 | 254.9* | -1.6
COc1ccc(CNC(=O)CNC(=O)c2ccc(C(C)(C)C)cc2)cc1OC | -8.6 | 2.4 | -2.2 | 9.9 | nt | nt
Cc1cc(C)c2nc(Nc3nc(-c4ccccc4)cc(=O)[nH]3)nc(C)c2c1 | 13.2 | -3.5 | 0.5 | -2.3 | nt | nt
C=CCc1cccc2cc(C(=O)N3CCN(C(=O)c4ccccc4)CC3)c(=O)oc12 | -48.5 | 16.3* | -0.2 | 2.0 | 0.0 | -3.5
Nc1c(Cl)ncnc1NCc1ccccc1 | 0.2 | 5.9 | -1.2 | 5.8 | nt | nt
CC1(C)Cc2c(c(=S)nc(-c3ccccc3)n2Cc2cccnc2)CO1 | 3.9 | -0.8 | -2.2 | 11.4 | nt | nt
COC(=O)[C@@]1(Cc2ccccc2)[C@H]2C(=O)N(C)C(=O)[C@H]2[C@H]2CN=C(SCc3ccc(C)cc3)N21 | 11.8 | -3.4 | -2.7 | 13.2 | nt | nt
CC(=O)N1CCc2c(sc(NC(=O)C3CC3)c2-c2nc3ccccc3s2)C1 | -47.1 | 16.1* | -1.9 | 10.9 | 2.3 | 0.6
CCCCCCCCCC[n+]1cccc2c3ccccc3ccc21 | 4.7 | 21.6* | -0.4 | 2.1 | 3.8 | 5.5
COc1ccc(NC(=S)N2CCCN(Cc3cccc(Cl)c3)C2)cc1 | 6.6 | 48.3* | -0.9 | 5.0 | 166.9* | -1.5
O=C1C=C(c2ccc3ncccc3c2)C[C@@H](c2ccc3c(c2)OCO3)C1 | -17.4 | 1.1 | -3.0 | 16.0 | nt | nt
N#CC(=C1C=CC(=NO)C(Cl)=C1)c1ccc(Cl)cc1 | -0.7 | 0.2 | -2.0 | 8.7 | nt | nt
CCOc1cc(S(=O)(=O)N2CCCCCC2)ccc1F | -14.8 | 20.4* | 0.8 | -4.2 | 1.7 | 3.5
COC(=O)c1sc(NC(=O)c2ccc3c(c2)OCO3)c(C#N)c1C | -4.9 | 1.4 | -2.6 | 13.7 | nt | nt
O=C(CNC(=O)c1ccco1)Nc1ccc(Cl)cc1 | -79.3 | 21.4* | -2.8 | 13.1 | -1.9 | 2.6
Cc1nc(NC(=O)/C=C/c2ccccc2)sc1C(=O)Nc1ccc(Cl)cc1 | -48.9 | 17.1* | 11.6 | -58.5 | 4.1 | 4.2
Cc1noc(C)c1C(=O)OCC(=O)Nc1ccccc1C(=O)NC(C)c1ccccc1 (configuration not stated) | -6.4 | 16.8* | 1.4 | -7.2 | 0.5 | 0.5

Assay outcomes as filed in PubChem BioAssay.
